# PubChem BioAssay AID1159580 (chemical genetic matrix, 2015)
# Screen size: about 5,500 compounds; about 2,000 (36%) were called active. Roughly 18% stayed inconclusive and do not appear here. Some of the results follow. A number with no mark means an inactive call. No stated cut-off is given here; in the data, active means normalized growth mostly below about 0.91 (no sharp cut-off); inconclusive means no clear call, values can overlap the other calls; inactive means mostly above about 0.92.
# Assay: chemical genetic growth profiling, strain panel (AID 1159580);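 further: tested at 20 µM; growth read once vehicle control cultures reached saturation at 30 °C; 1 = growth at the plate median or of vehicle wells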
# Conditions: S. cerevisiae deletion strains, growth OD
smiles,measurement,setting,value
COc1cc(CC(C)N)c(OC)cc1I (configuration not stated),normalized growth,"locus YAL040C, strain CLN3, stronger effect = lower value",0.975
same,normalized growth,"locus YCL061C, strain MRC1 (second series), stronger effect = lower value",1
same,normalized growth,"locus YDR363W, strain ESC2, stronger effect = lower value",1.04
same,normalized growth,"locus YER002W, strain NOP16, stronger effect = lower value",1.03
same,normalized growth,"locus YJR075W, strain HOC1, stronger effect = lower value",1.01
same,normalized growth,"locus YMR307W, strain GAS1, stronger effect = lower value",0.996
same,normalized growth,"locus YNL175C, strain NOP13, stronger effect = lower value",0.995
same,normalized growth,"locus YNL197C, strain WHI3, stronger effect = lower value",1.02
same,normalized growth,"locus YNL224C, strain SQS1, stronger effect = lower value",0.997
same,normalized growth,"locus YNL322C, strain KRE1, stronger effect = lower value",1
same,normalized growth,"locus YOR083W, strain WHI5 (second series), stronger effect = lower value",0.984
same,normalized growth,"locus YPL055C, strain LGE1, stronger effect = lower value",1.03
same,normalized growth,"locus YPL241C, strain CIN2, stronger effect = lower value",0.991
CC1=CC(=O)c2c(O)cccc2C1=O,normalized growth,"locus YAL021C, strain ccr4, stronger effect = lower value",0.0614 (active)
same,normalized growth,"locus YAL026C, strain drs2, stronger effect = lower value",0.0573 (active)
same,normalized growth,"locus YAL030W, strain snc1, stronger effect = lower value",0.0538 (active)
same,normalized growth,"locus YBL061C, strain skt5, stronger effect = lower value",0.0578 (active)
same,normalized growth,"locus YBR009C, strain hhf1, stronger effect = lower value",0.0566 (active)
same,normalized growth,"locus YBR023C, strain chs3, stronger effect = lower value",0.0593 (active)
same,normalized growth,"locus YBR171W, strain sec66, stronger effect = lower value",0.0747 (active)
same,normalized growth,"locus YBR231C, strain swc5, stronger effect = lower value",0.0608 (active)
same,normalized growth,"locus YBR279W, strain paf1, stronger effect = lower value",0.0613 (active)
same,normalized growth,"locus YCL011C, strain gbp2, stronger effect = lower value",0.053 (active)
same,normalized growth,"locus YCL016C, strain dcc1, stronger effect = lower value",0.0629 (active)
same,normalized growth,"locus YCL069W, strain vba3, stronger effect = lower value",0.058 (active)
same,normalized growth,"locus YCR088W, strain abp1, stronger effect = lower value",0.0593 (active)
same,normalized growth,"locus YDL005C, strain med2, stronger effect = lower value",0.0698 (active)
same,normalized growth,"locus YDL040C, strain nat1, stronger effect = lower value",0.073 (active)
same,normalized growth,"locus YDR001C, strain nth1, stronger effect = lower value",0.0551 (active)
same,normalized growth,"locus YDR069C, strain doa4, stronger effect = lower value",0.0589 (active)
same,normalized growth,"locus YDR137W, strain rgp1, stronger effect = lower value",0.103 (active)
same,normalized growth,"locus YDR159W, strain sac3, stronger effect = lower value",0.139 (active)
same,normalized growth,"locus YDR195W, strain ref2",0.132 (active)
same,normalized growth,"locus YDR297W, strain sur2, stronger effect = lower value",0.0527 (active)
same,normalized growth,"locus YDR334W, strain swr1, stronger effect = lower value",0.063 (active)
same,normalized growth,"locus YDR335W, strain msn5, stronger effect = lower value",0.0594 (active)
same,normalized growth,"locus YDR392W, strain spt3, stronger effect = lower value",0.0748 (active)
same,normalized growth,"locus YEL003W, strain gim4, stronger effect = lower value",0.0513 (active)
same,normalized growth,"locus YEL037C, strain rad23, stronger effect = lower value",0.0601 (active)
same,normalized growth,"locus YEL061C, strain CIN8 (second series), stronger effect = lower value",0.0564 (active)
same,normalized growth,"locus YER015W, strain faa2, stronger effect = lower value",0.0571 (active)
same,normalized growth,"locus YER016W, strain bim1, stronger effect = lower value",0.0586 (active)
same,normalized growth,"locus YER111C, strain swi4, stronger effect = lower value",0.71 (active)
same,normalized growth,"locus YER155C, strain BEM2 (second series), stronger effect = lower value",0.0832 (active)
same,normalized growth,"locus YFR010W, strain ubp6, stronger effect = lower value",0.0636 (active)
same,normalized growth,"locus YGL167C, strain pmr1, stronger effect = lower value",0.071 (active)
same,normalized growth,"locus YGL173C, strain kem1, stronger effect = lower value",0.0648 (active)
same,normalized growth,"locus YGL227W, strain vid30, stronger effect = lower value",0.0587 (active)
same,normalized growth,"locus YGL240W, strain doc1, stronger effect = lower value",0.0736 (active)
same,normalized growth,"locus YGL253W, strain hxk2, stronger effect = lower value",0.0519 (active)
same,normalized growth,"locus YHR013C, strain ard1, stronger effect = lower value",0.101 (active)
same,normalized growth,"locus YHR027C, strain rpn1, stronger effect = lower value",0.0589 (active)
same,normalized growth,"locus YHR030C, strain SLT2, stronger effect = lower value",0.108 (active)
same,normalized growth,"locus YHR079C, strain IRE1, stronger effect = lower value",0.123 (active)
same,normalized growth,"locus YHR142W, strain chs7, stronger effect = lower value",0.0661 (active)
same,normalized growth,"locus YJL092W, strain hpr5, stronger effect = lower value",0.061 (active)
same,normalized growth,"locus YJL095W, strain BCK1 (second series), stronger effect = lower value",0.0545 (active)
same,normalized growth,"locus YJL095W, strain BCK1, stronger effect = lower value",0.133 (active)
same,normalized growth,"locus YJL115W, strain asf1, stronger effect = lower value",0.0773 (active)
same,normalized growth,"locus YJL129C, strain trk1, stronger effect = lower value",0.653 (active)
same,normalized growth,"locus YJL154C, strain vps35, stronger effect = lower value",0.0541 (active)
same,normalized growth,"locus YJL164C, strain tpk1, stronger effect = lower value",0.0572 (active)
same,normalized growth,"locus YJL166W, strain qcr8, stronger effect = lower value",0.0557 (active)
same,normalized growth,"locus YJL187C, strain SWE1, stronger effect = lower value",0.0545 (active)
same,normalized growth,"locus YJR066W, strain TOR1, stronger effect = lower value",0.00113 (active)
same,normalized growth,"locus YKL160W, strain elf1, stronger effect = lower value",0.0646 (active)
same,normalized growth,"locus YKR026C, strain gcn3, stronger effect = lower value",0.0585 (active)
same,normalized growth,"locus YKR091W, strain srl3, stronger effect = lower value",0.0562 (active)
same,normalized growth,"locus YLL001W, strain dnm1, stronger effect = lower value",0.0574 (active)
same,normalized growth,"locus YLL026W, stronger effect = lower value",0.0541 (active)
same,normalized growth,"locus YLL041C, strain sdh2, stronger effect = lower value",0.0519 (active)
same,normalized growth,"locus YLR027C, strain aat2, stronger effect = lower value",0.0528 (active)
same,normalized growth,"locus YLR113W, strain HOG1, stronger effect = lower value",0.191 (active)
same,normalized growth,"locus YLR221C, strain rsa3, stronger effect = lower value",0.054 (active)
same,normalized growth,"locus YLR258W, strain gsy2, stronger effect = lower value",0.056 (active)
same,normalized growth,"locus YLR262C, strain YPT6 (second series), stronger effect = lower value",0.0717 (active)
same,normalized growth,"locus YLR320W, strain mms22, stronger effect = lower value",0.0755 (active)
same,normalized growth,"locus YLR342W, strain FKS1, stronger effect = lower value",0.0621 (active)
same,normalized growth,"locus YLR357W, strain rsc2, stronger effect = lower value",0.113 (active)
same,normalized growth,"locus YLR370C, strain arc18, stronger effect = lower value",0.0568 (active)
same,normalized growth,"locus YLR384C, strain iki3, stronger effect = lower value",0.0609 (active)
same,normalized growth,"locus YML120C, strain ndi1, stronger effect = lower value",0.0584 (active)
same,normalized growth,"locus YMR058W, strain fet3, stronger effect = lower value",0.0576 (active)
same,normalized growth,"locus YMR125W, strain sto1, stronger effect = lower value",0.0728 (active)
same,normalized growth,"locus YMR129W, stronger effect = lower value",0.0547 (active)
same,normalized growth,"locus YMR205C, strain PFK2, stronger effect = lower value",0.0815 (active)
same,normalized growth,"locus YMR231W, strain pep5, stronger effect = lower value",0.0627 (active)
same,normalized growth,"locus YNL071W, strain lat1, stronger effect = lower value",0.0579 (active)
same,normalized growth,"locus YNL183C, strain NPR1, stronger effect = lower value",0.000686 (active)
same,normalized growth,"locus YNL209W, strain ssb2, stronger effect = lower value",0.0563 (active)
same,normalized growth,"locus YNL248C, strain rpa49, stronger effect = lower value",0.0708 (active)
same,normalized growth,"locus YNL322C, strain KRE1 (second series), stronger effect = lower value",0.062 (active)
same,normalized growth,"locus YNR049C, strain mso1, stronger effect = lower value",0.0527 (active)
same,normalized growth,"locus YOR001W, strain rrp6, stronger effect = lower value",0.065 (active)
same,normalized growth,"locus YOR070C, strain gyp1, stronger effect = lower value",0.0567 (active)
same,normalized growth,"locus YOR080W, strain dia2, stronger effect = lower value",0.1 (active)
same,normalized growth,"locus YOR083W, strain WHI5, stronger effect = lower value",0.0584 (active)
same,normalized growth,"locus YOR106W, strain vam3, stronger effect = lower value",0.0629 (active)
same,normalized growth,"locus YOR231W, strain MKK1, stronger effect = lower value",0.115 (active)
same,normalized growth,"locus YOR265W, strain rbl2, stronger effect = lower value",0.0542 (active)
same,normalized growth,"locus YOR270C, strain vph1, stronger effect = lower value",0.0962 (active)
same,normalized growth,"locus YOR290C, strain snf2, stronger effect = lower value",0.906
same,normalized growth,"locus YPL051W, strain arl3, stronger effect = lower value",0.0583 (active)
same,normalized growth,"locus YPL078C, strain atp4, stronger effect = lower value",0.163 (active)
same,normalized growth,"locus YPL106C, strain sse1, stronger effect = lower value",0.0924 (active)
same,normalized growth,"locus YPL240C, strain hsp82, stronger effect = lower value",0.0548 (active)
same,normalized growth,"locus YPL256C, strain CLN2, stronger effect = lower value",0.128 (active)
